Calls of active or inactive are those of the source. The calls were made as follows: active = hit-call score of the fitted dose curve at least 0.9, where 1 is the maximum; inactive = score below 0.9.
Each compound was assayed against human Dopamine Receptor D2L, DRD2 (gene 1813) (UniProt P14416) (assay: ERF_FR_GPCR_hDRD2: Eurofins (ERF) G Protein-Coupled Receptor (GPCR) Radioligand Binding LeadHunter Assay for human Dopamine Receptor D2L Antagonism).
Procedure: ERF_FR_GPCR_hDRD2 is a biochemical, single-readout assay that uses extracted gene-proteins in a cell-free assay. Measurements were taken 1 hour after chemical dosing in a 96-well plate. See D2L Human Dopamine GPCR Binding (Antagonist Radioligand) Assay, Cerep.ERF_FR_GPCR_hDRD2 is an assay component calculated from the ERF_FR_GPCR_hDRD2 assay. It is designed to measure radioligand binding using a type of binding reporter as detected by scintillation counting with radiometry technology.Data from the assay component ERF_FR_GPCR_hDRD2 was analyzed at the assay endpoint, ERF_FR_GPCR_hDRD2, in the positive analysis fitting direction relative to DMSO as the negative control and baseline of activity. Using a type of binding reporter, loss-of-signal activity can be used to understand changes in binding as they relate to gene DRD2. To generalize the intended target to other relatable targets, this assay endpoint is annotated to the gpcr intended target family, where the subfamily is dopamine.
Human cells are incubated for 60 minutes at room temprature with [3H]methyl-spiperone ligand (0.3 nM) and Butaclamol as control inhibitor.Test Sample Requirements: Minimum for 1) Screen: 60 ul of 10 mM stock -OR- 1 mg (pre-weighed) for 10 uM final testing. 2) Dose Response: 90 ul of 10 mM stock -OR- 1 mg (pre-weighed) for a top concentration at 10 uM.

Chain of human Dopamine Receptor D2L, DRD2 (gene 1813) (P14416 whole entry, looked up): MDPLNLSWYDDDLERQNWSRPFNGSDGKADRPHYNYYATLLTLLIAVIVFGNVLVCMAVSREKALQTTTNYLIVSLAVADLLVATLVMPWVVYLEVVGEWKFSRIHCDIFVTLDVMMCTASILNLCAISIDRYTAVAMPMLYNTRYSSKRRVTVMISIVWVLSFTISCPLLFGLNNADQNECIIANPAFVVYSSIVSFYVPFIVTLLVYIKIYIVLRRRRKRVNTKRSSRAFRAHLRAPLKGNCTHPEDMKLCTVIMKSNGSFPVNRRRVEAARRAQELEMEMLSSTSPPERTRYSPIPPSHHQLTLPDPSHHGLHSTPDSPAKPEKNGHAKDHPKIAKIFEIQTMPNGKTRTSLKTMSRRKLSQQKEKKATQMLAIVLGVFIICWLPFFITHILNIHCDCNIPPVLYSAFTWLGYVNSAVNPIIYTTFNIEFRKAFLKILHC

SMILES	AC50
O=C(/C=C/c1ccc(O)cc1)CC(=O)/C=C/c1ccc(O)cc1	1.55 µM (active)
